Columns and labels:
Conditions in all cases: concentration: 1 μM, replicates: in singlicate; n = 1
[1] = test system: T1, MEK5
T1 construct: gene MAP2K5

[2] = test system: T2, MEK6
T2 construct: gene MAP2K6

[3] = test system: MELK
[4] = test system: MERTK
[5] = test system: MET
[6] = test system: T3, MINK
T3 construct: gene MINK1

[7] = test system: MKK7
[8] = test system: MKNK1
[9] = test system: MKNK2
[10] = test system: T4, MLCK
T4 construct: gene MYLK3
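Also: KINOMEscan kinase panel screen.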

| SMILES | %Inh [1] | %Inh [2] | %Inh [3] | %Inh [4] | %Inh [5] | %Inh [6] | %Inh [7] | %Inh [8] | %Inh [9] | %Inh [10] |
| --- | --- | --- | --- | --- | --- | --- | --- | --- | --- | --- |
| Cc1ccc(C)c(NC(=O)Nc2ccc(C)c(-c3ccc(C(=O)Nc4ccncc4)cc3)c2)c1 [GSK1398473] | 3% | 0% | 81% | 22% | 0% | 6% | 0% | 0% | 4% | 0% |
| Cc1cccc(Nc2nc(N[C@H]3CCCC[C@H]3N)ncc2C(N)=O)c1.Cl [GSK986310] | 98.4% | 5% | 0% | 64% | 0% | 73% | 0% | 0% | 17% | 13% |
| CN(C)CCNS(=O)(=O)c1ccc(-c2ccnc3[nH]ccc23)cc1 [GSK977620] | 71% | 100% | 92.6% | 72% | 0% | 4% | 6% | 0% | 77% | 18% |
| O=C(Nc1n[nH]c2nc(-c3cccc(O)c3)ccc12)C1CC1 [SB-711805] | 95.9% | 0% | 3% | 47% | 0% | 51% | 0% | 0% | 26% | 94.5% |
| Cc1cccc(Nc2nc(NCCN)ncc2C(N)=O)c1 [GSK1292139] | 99.2% | 19% | 1% | 3% | 29% | 87% | 0% | 13% | 15% | 14% |
| Fc1cc(Cl)ccc1Nc1ccnc2cc(-c3ccc(CN4CCOCC4)o3)ccc12 [GW560109] | 99.8% | 0% | 0% | 28% | 51% | 58% | 10% | 13% | 77% | 0% |
| N#CC1(c2cccc(C(=O)Nc3cccc(Oc4ccc5nc(NC(=O)C6CC6)sc5n4)c3)c2)CC1 | 99.1% | 18% | 1% | 80% | 2% | 54% | 0% | 40% | 0% | 36% |
| O=C(O)C(F)(F)F.O=c1[nH]ccc2nc(N[C@@H]3CCNC3)nc(Nc3cc(Cl)cc(Cl)c3)c12 [GSK2188764] | 100% | 34% | 100% | 51% | 0% | 97.6% | 20% | 0% | 14% | 99.1% |
| Cc1ccc(-c2ccc3occ(-c4ccc(S(C)=O)cc4)c3c2)nn1 (centres unmarked) | 0% | 0% | 0% | 0% | 0% | 0% | 0% | 0% | 0% | 5% |
| Cc1ccc(NC(=O)c2ccnc(N3CCCCC3)c2)cc1-c1ccc(C(=O)NCC2CC2)cc1 [GW775610] | 1% | 6% | 0% | 3% | 0% | 5% | 0% | 0% | 33% | 0% |
| Cn1cc(-c2ccc3c(c2)CCN3C(=O)Cc2cc(F)cc(F)c2F)c2c(N)ncnc21 [GSK2634140] | 98.9% | 0% | 12% | 38% | 68% | 21% | 0% | 5% | 1% | 11% |
| CC(C)c1nc(-c2cccc(NS(=O)(=O)c3c(F)cccc3F)c2)c(-c2ccnc(Nc3ccc(N4CCOCC4)nc3)n2)s1.Cl [GSK1723980] | 99.9% | 37% | 47% | 50% | 42% | 17% | 0% | 10% | 98.8% | 0% |
| COc1ccc(NC(=O)c2ccoc2)cc1-c1ccc(C(=O)NCC2CC2)cc1 [GW810437] | 41% | 16% | 29% | 0% | 0% | 7% | 0% | 0% | 13% | 0% |
| O=C(Nc1n[nH]c2nc(-c3ccccc3)ccc12)C1CC1 [SB-708999] | 76% | 0% | 13% | 27% | 0% | 71% | 31% | 30% | 1% | 62% |
| Cl.O=C(Nc1ccc(Oc2ccc3[nH]c(NC(=O)c4ccco4)nc3c2)cc1)Nc1cc(C(F)(F)F)ccc1F [GW683134] | 85% | 0% | 0% | 99.6% | 83% | 0% | 0% | 46% | 93.5% | 15% |
| O=C(O)C(F)(F)F.O=c1[nH]ccc2nc(N[C@@H]3CCNC3)nc(Nc3ccc4c(c3)S(=O)(=O)CC4)c12 [GSK2181306] | 99.9% | 68% | 92.2% | 91.7% | 26% | 96.6% | 0% | 3% | 24% | 98.1% |

| SMILES | %Inh [1] | %Inh [2] | %Inh [3] | %Inh [4] | %Inh [5] | %Inh [6] | %Inh [7] | %Inh [8] | %Inh [9] | %Inh [10] |
| --- | --- | --- | --- | --- | --- | --- | --- | --- | --- | --- |
| Cn1cc(-c2ccc3c(c2)CCN3C(=O)Cc2cc(F)cc(C(F)(F)F)c2)c2c(N)ncnc21 [GSK2635225] | 33% | 0% | 0% | 63% | 21% | 7% | 4% | 0% | 2% | 0% |
| Cc1nn2c(=O)cc(N3CCO[C@H](C)C3)nc2n1Cc1cccc(Cl)c1Cl [GSK2373693] | 19% | 0% | 2% | 17% | 0% | 0% | 0% | 0% | 19% | 0% |
| CC(=O)Nc1cn2nc(Oc3cccc(NC(=O)c4cccc(C(F)(F)F)c4)c3)ccc2n1 | 93.3% | 5% | 20% | 73% | 16% | 22% | 0% | 0% | 0% | 0% |
| COc1cc(Nc2nccc(N3CCC(NC(=O)Nc4ccc5c(c4)OCO5)C3)n2)cc(OC)c1OC (centres unmarked) [GSK1379766] | 98.8% | 0% | 0% | 40% | 12% | 0% | 0% | 14% | 66% | 0% |
| Nc1ncc(-c2ccc3nccc(-c4ccncc4)c3c2)cc1S(=O)(=O)N1CCCCC1 [GSK1693850] | 50% | 12% | 36% | 35% | 0% | 31% | 0% | 2% | 6% | 0% |
| CC(C)NCC(Cc1ccccc1)NC(=O)c1cc(Br)c(-c2ccnc3[nH]ccc23)s1.Cl.Cl (centres unmarked) [GSK1383281] | 3% | 79% | 97.5% | 39% | 17% | 37% | 0% | 0% | 90.5% | 13% |
| Cc1ccccc1CC(=O)N1CCc2cc(-c3cn(C)c4ncnc(N)c34)ccc21 [GSK2603346] | 99.9% | 73% | 7% | 46% | 70% | 0% | 0% | 7% | 55% | 6% |
| Cc1cc(-c2c(-c3ccc(F)cc3)ncn2CCCN2CCOCC2)nc(N)n1 [SB-222517] | 26% | 29% | 0% | 0% | 0% | 15% | 0% | 0% | 0% | 0% |
| CCn1cnc2c(NCc3ccccc3)ncnc21 [SKF-96418] | 38% | 9% | 0% | 0% | 0% | 12% | 17% | 0% | 0% | 0% |
| CSc1ccc(NC2=C(c3ccc(Cl)cc3)C(=O)NC2=O)cc1 [SB-317658] | 22% | 3% | 0% | 0% | 0% | 0% | 0% | 14% | 0% | 29% |
| CN(c1ccc(NC(=O)N2CCN(CCCN3CCOCC3)CC2)cc1)c1ccnc(Nc2ccc(CS(C)(=O)=O)cc2)n1.Cl [GW830899] | 80% | 0% | 0% | 0% | 67% | 0% | 0% | 33% | 0% | 0% |
| CN1CCN(Cc2ccc(NC(=O)Nc3ccc(N(C)c4ccnc(Nc5ccc(CS(C)(=O)=O)cc5)n4)cc3)cc2)CC1.Cl [GW827654] | 99.1% | 0% | 32% | 72% | 67% | 95.6% | 0% | 96.7% | 100% | 26% |
| CN(c1ccc(F)c(NC(=O)c2cccc(OC(C)(C)C#N)c2Cl)c1)c1ccc2nc(NC(=O)C3CC3)sc2n1 | 99.8% | 0% | 0% | 30% | 24% | 54% | 39% | 0% | 22% | 0% |
| Cc1ccc(O)cc1Nc1ccnc2cc(-c3ccc(CN4CCCCC4)o3)ccc12 [GW557777] | 97.9% | 15% | 0% | 13% | 0% | 38% | 0% | 0% | 0% | 0% |
| CCOc1nccc(-c2c(-c3ccc(F)cc3)ncn2C2CCNCC2)n1 [SB-249175] | 26% | 18% | 0% | 18% | 0% | 49% | 7% | 57% | 46% | 2% |
| O=C1NC(=O)C(c2ccccc2Cl)=C1Nc1cccc(Cl)c1 [SB-342409] | 53% | 0% | 0% | 1% | 0% | 0% | 23% | 0% | 18% | 3% |
